Measured values: the supplement of paper PMC10849652
Of roughly 8,800 targets only a part is listed; those with a hit were picked by preference. About 0.5% of all pairs of compound and target were hits. Values without a mark were called inactive.

Columns and labels:
Experiment in all cases: log2 fold change, soluble protein after heating vs DMSO (PISA); higher = thermal stabilisation; K562 lysate, 10 uM; active = over 0.2 and 3.5 SD of the protein, either way, in both replicates (recomputed)
[1] = compound: NCC(=O)Nc1ccc(-n2nc(C(F)(F)F)cc2-c2ccc3c(ccc4ccccc43)c2)cc1
How it was run: (§1)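 Values give the log-two fold change in thermal stability against solvent controls, from duplicates. Crude K562 extract at 1 mg/mL protein, made by dounce homogenisation in PBS pH 7.4 with 1 mM MgCl2, was treated with 10 μM compound for 30 min. After 3 min heating across 48°C-58°C, aliquots were pooled, adjusted to 0.5% NP-40 at 4°C and centrifuged at 21,000xg for 90 min. The supernatant was measured by TMTpro 16plex LC-MS/MS with channel sums equalised.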

vorinostat = compound: O=C(CCCCCCC(=O)Nc1ccccc1)NO [vorinostat]
How it was run: as §1

silmitasertib = compound: O=C(O)c1ccc2c(c1)nc(Nc1cccc(Cl)c1)c1ccncc12 [silmitasertib]
How it was run: as §1

[2] = compound: O=C1NC(=O)C(c2cnc3ccccn23)=C1c1cn2c3c(cc(F)cc13)CN(C(=O)N1CCCCC1)CC2
How it was run: as §1

entospletinib = compound: c1cn2cc(-c3ccc4cn[nH]c4c3)nc(Nc3ccc(N4CCOCC4)cc3)c2n1 [entospletinib]
How it was run: as §1

Chain of UniProt Q13601 (Q13601 whole entry, looked up): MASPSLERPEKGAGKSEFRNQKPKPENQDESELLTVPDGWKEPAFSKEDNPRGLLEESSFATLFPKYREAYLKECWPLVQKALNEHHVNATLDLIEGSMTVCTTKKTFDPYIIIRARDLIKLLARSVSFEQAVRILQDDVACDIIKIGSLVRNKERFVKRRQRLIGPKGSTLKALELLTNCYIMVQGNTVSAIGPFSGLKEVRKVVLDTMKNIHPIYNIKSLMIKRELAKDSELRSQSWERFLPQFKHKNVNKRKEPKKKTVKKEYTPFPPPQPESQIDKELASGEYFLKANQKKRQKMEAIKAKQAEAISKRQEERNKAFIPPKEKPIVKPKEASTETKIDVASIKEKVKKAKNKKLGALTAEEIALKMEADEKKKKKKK
Chain of UniProt O00522 (O00522 whole entry, looked up): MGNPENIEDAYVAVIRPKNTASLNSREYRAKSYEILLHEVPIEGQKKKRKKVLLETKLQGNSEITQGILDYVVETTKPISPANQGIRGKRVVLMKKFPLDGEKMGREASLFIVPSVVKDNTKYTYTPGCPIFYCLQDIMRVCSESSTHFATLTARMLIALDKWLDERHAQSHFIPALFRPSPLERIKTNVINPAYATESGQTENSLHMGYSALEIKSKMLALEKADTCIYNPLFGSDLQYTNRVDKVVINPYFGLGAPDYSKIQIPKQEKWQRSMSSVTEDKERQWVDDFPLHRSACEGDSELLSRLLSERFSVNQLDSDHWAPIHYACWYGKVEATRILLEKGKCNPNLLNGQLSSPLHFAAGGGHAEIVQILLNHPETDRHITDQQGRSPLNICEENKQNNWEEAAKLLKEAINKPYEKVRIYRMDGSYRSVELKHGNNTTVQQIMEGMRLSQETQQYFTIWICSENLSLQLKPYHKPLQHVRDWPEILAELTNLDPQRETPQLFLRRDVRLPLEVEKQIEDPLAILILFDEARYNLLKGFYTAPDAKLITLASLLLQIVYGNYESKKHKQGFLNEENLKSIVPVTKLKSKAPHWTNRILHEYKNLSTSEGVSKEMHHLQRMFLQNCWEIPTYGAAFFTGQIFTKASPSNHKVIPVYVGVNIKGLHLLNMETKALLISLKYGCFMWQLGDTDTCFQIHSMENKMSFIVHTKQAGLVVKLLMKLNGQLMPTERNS
Chain of UniProt O95777 (O95777 whole entry, looked up): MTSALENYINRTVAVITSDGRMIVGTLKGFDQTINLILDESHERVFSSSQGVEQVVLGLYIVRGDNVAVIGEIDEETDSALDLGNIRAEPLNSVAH
Chain of UniProt Q9UI95 (Q9UI95 whole entry, looked up): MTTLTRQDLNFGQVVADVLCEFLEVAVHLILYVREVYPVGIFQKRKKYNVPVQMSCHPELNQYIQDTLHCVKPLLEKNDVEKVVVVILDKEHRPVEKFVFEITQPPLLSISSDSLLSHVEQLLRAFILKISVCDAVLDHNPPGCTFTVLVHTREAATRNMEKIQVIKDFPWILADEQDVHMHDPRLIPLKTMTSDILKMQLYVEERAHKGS
Chain of UniProt P34949 (P34949 whole entry, looked up): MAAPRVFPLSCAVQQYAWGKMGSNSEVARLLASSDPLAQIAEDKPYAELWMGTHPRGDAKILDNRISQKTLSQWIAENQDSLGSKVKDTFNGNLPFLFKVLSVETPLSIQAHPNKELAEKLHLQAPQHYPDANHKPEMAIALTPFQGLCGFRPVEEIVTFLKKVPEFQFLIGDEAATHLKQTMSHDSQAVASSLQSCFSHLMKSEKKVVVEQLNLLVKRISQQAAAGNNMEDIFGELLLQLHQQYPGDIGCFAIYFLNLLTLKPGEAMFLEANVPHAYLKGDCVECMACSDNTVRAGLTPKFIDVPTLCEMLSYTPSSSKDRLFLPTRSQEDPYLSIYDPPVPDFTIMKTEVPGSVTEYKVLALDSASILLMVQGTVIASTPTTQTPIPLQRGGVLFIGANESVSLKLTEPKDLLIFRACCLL
Chain of UniProt Q16644 (Q16644 whole entry, looked up): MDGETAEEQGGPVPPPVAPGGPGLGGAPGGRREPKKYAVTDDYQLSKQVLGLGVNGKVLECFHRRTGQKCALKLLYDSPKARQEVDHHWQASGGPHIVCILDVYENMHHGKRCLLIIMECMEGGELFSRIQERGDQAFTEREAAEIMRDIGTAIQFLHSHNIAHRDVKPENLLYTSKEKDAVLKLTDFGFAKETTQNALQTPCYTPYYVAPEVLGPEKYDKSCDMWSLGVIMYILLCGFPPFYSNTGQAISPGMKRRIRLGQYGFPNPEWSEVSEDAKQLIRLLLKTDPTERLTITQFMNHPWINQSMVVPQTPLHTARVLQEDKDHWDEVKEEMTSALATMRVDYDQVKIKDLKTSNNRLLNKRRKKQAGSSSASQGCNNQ
Chain of UniProt Q16539 (Q16539 whole entry, looked up): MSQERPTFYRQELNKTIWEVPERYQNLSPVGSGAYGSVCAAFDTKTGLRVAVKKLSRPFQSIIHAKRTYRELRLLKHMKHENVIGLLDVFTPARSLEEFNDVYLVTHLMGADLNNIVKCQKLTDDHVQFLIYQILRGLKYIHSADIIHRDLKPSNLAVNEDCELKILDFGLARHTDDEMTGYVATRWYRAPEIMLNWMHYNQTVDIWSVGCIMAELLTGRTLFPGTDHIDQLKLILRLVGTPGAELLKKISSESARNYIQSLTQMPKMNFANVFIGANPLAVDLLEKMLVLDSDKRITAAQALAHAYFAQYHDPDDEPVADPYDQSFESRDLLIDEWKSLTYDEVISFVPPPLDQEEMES
Chain of UniProt P49137 (P49137 whole entry, looked up): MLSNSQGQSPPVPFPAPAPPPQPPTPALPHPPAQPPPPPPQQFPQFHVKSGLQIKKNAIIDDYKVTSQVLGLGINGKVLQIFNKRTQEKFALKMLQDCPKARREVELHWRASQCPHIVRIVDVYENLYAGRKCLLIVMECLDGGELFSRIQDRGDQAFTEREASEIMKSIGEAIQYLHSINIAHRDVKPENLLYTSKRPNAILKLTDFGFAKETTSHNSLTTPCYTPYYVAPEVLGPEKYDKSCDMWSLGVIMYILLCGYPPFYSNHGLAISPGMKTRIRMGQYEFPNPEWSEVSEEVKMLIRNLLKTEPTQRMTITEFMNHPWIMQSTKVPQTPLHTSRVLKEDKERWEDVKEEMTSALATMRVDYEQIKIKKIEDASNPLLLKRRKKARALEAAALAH
Chain of UniProt P28838 (P28838 whole entry, looked up): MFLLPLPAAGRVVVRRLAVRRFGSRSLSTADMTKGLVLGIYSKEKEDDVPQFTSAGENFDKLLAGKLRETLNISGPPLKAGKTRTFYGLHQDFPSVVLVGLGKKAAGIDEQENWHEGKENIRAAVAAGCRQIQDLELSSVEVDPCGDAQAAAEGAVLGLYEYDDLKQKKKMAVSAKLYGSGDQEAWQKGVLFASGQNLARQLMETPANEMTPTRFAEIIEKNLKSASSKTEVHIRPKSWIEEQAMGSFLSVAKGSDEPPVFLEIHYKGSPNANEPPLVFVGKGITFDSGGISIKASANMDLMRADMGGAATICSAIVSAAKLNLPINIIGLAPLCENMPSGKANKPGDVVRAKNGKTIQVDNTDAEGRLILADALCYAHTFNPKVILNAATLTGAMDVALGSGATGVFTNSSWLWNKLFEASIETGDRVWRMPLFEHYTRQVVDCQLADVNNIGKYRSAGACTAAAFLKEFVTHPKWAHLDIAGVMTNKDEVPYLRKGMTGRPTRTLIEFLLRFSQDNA
Chain of UniProt Q8N5G2 (Q8N5G2 whole entry, looked up): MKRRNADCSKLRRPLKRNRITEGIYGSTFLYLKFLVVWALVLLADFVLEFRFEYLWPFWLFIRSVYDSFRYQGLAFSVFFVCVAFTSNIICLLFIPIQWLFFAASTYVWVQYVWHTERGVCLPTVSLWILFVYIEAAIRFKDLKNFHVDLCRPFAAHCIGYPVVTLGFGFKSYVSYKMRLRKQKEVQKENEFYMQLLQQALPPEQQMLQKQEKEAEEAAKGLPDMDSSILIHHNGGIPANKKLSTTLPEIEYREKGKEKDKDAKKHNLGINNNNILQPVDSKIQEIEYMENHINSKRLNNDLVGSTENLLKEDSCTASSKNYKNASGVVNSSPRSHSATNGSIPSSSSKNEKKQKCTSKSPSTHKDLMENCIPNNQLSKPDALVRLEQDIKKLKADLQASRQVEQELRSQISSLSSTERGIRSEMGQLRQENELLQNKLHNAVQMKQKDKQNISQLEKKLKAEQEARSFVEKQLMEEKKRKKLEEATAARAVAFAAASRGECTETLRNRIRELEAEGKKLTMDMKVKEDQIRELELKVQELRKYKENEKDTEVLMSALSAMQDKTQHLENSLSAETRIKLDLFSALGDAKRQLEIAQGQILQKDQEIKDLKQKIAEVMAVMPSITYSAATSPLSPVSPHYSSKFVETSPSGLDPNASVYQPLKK
Chain of UniProt Q8IW41 (Q8IW41 whole entry, looked up): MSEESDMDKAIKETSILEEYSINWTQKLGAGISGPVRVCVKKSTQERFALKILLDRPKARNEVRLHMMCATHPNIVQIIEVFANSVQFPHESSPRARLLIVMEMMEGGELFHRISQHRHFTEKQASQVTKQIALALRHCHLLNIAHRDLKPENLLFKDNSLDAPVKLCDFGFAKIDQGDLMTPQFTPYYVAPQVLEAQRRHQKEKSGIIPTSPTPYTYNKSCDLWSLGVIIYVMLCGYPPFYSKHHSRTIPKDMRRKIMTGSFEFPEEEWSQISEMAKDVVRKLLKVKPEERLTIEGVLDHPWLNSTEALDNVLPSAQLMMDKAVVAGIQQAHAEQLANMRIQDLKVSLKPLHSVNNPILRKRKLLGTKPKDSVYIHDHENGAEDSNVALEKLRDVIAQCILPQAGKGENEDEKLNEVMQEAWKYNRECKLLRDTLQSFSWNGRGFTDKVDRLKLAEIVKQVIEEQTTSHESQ

For MAPKAPK3 (UniProt Q16644), the log2 fold change [1] was -0.063, the log2 fold change (vorinostat) was -0.43 (active) and the log2 fold change (silmitasertib) was -0.001. The log2 fold change [2] was 0.162 and the log2 fold change (entospletinib) was -0.049.

Work on MCU (UniProt Q8NE86) yielded a log2 fold change [1] of -0.037, a log2 fold change (vorinostat) of 0.04 and a log2 fold change (silmitasertib) of 0. It also gave a log2 fold change [2] of -0.072 and a log2 fold change (entospletinib) of -0.016.

MLH1 (UniProt P40692) was tested, and the log2 fold change [1] was 0.04, the log2 fold change (vorinostat) was -0.312 (active) and the log2 fold change (silmitasertib) was 0.025. The log2 fold change [2] was 0.005 and the log2 fold change (entospletinib) was 0.022.

In the case of MAPKAPK2 (UniProt P49137), the log2 fold change [1] was -0.019, the log2 fold change (vorinostat) was -0.36 (active) and the log2 fold change (silmitasertib) was 0.072. It also gave a log2 fold change [2] of -0.014 and a log2 fold change (entospletinib) of 0.04.

With KNL1 (UniProt Q8NG31) the log2 fold change [1] was 0.022, the log2 fold change (vorinostat) was -0.254 (active) and the log2 fold change (silmitasertib) was -0.003. For the same target, the log2 fold change [2] was -0.009 and the log2 fold change (entospletinib) was -0.011.

LAP3 (UniProt P28838) showed a log2 fold change [1] of 0.048, a log2 fold change (vorinostat) of 0.082 and a log2 fold change (silmitasertib) of -0.104. The log2 fold change [2] was 0.104 and the log2 fold change (entospletinib) was -0.008.

KNOP1 (UniProt Q1ED39) was tested, and the log2 fold change [1] was 0.019, the log2 fold change (vorinostat) was 0.063 and the log2 fold change (silmitasertib) was 0.005. For the same target, the log2 fold change [2] was 0.03 and the log2 fold change (entospletinib) was -0.035.

Work on MAP4 (UniProt P27816) yielded a log2 fold change [1] of 0.017, a log2 fold change (vorinostat) of 0.092 and a log2 fold change (silmitasertib) of -0.023. It also gave a log2 fold change [2] of 0.016 and a log2 fold change (entospletinib) of 0.005.

MRPL12 (UniProt P52815) gave a log2 fold change [1] of -0.07, a log2 fold change (vorinostat) of 0.116 and a log2 fold change (silmitasertib) of -0.023. The log2 fold change [2] was 0 and the log2 fold change (entospletinib) was -0.152.

For MAP2K7 isoform 4 (UniProt O14733), the log2 fold change [1] was 0.009, the log2 fold change (vorinostat) was -1.09 (active) and the log2 fold change (silmitasertib) was 0.167. For the same target, the log2 fold change [2] was -0.051 and the log2 fold change (entospletinib) was -0.047.

In the case of MPI (UniProt P34949), the log2 fold change [1] was 0.013, the log2 fold change (vorinostat) was 0.049 and the log2 fold change (silmitasertib) was -0.047. The log2 fold change [2] was -0.007 and the log2 fold change (entospletinib) was -0.017.

For KIF4B (UniProt Q2VIQ3), the log2 fold change [1] was -0.035, the log2 fold change (vorinostat) was -0.506 (active) and the log2 fold change (silmitasertib) was 0.027. The log2 fold change [2] was -0.02 and the log2 fold change (entospletinib) was 0.

KRI1 (UniProt Q8N9T8) was tested, and the log2 fold change [1] was 0.085, the log2 fold change (vorinostat) was -0.285 (active) and the log2 fold change (silmitasertib) was -0.023. It also gave a log2 fold change [2] of -0.007 and a log2 fold change (entospletinib) of -0.07.

With MAPK14 (UniProt Q16539) the log2 fold change [1] was -0.007, the log2 fold change (vorinostat) was -0.294 and the log2 fold change (silmitasertib) was 0.279. It also gave a log2 fold change [2] of 0.015 and a log2 fold change (entospletinib) of -0.005.

MAD2L2 (UniProt Q9UI95) was tested, and the log2 fold change [1] was 0.075, the log2 fold change (vorinostat) was -0.348 (active) and the log2 fold change (silmitasertib) was -0.006. It also gave a log2 fold change [2] of -0.02 and a log2 fold change (entospletinib) of 0.017.

With KRIT1 (UniProt O00522) the log2 fold change [1] was -0.125, the log2 fold change (vorinostat) was -0.046 and the log2 fold change (silmitasertib) was -0.013. It also gave a log2 fold change [2] of -0.02 and a log2 fold change (entospletinib) of 0.012.

Target KLHL36 (UniProt Q8N4N3) has a log2 fold change [1] of 0.059, a log2 fold change (vorinostat) of -0.161 and a log2 fold change (silmitasertib) of 0.082. The log2 fold change [2] was -0.037 and the log2 fold change (entospletinib) was -0.006.

Work on MACO1 (UniProt Q8N5G2) yielded a log2 fold change [1] of 0.081, a log2 fold change (vorinostat) of 0.028 and a log2 fold change (silmitasertib) of -0.003. It also gave a log2 fold change [2] of -0.003 and a log2 fold change (entospletinib) of 0.005.

In the case of KLC1 isoform 6 (UniProt Q07866), the log2 fold change [1] was 0.024, the log2 fold change (vorinostat) was -0.231 (active) and the log2 fold change (silmitasertib) was -0.004. It also gave a log2 fold change [2] of -0.034 and a log2 fold change (entospletinib) of 0.013.

For LSM8 (UniProt O95777), the log2 fold change [1] was -0.052, the log2 fold change (vorinostat) was 0.063 and the log2 fold change (silmitasertib) was -0.011. For the same target, the log2 fold change [2] was 0.009 and the log2 fold change (entospletinib) was 0.028.

KRR1 (UniProt Q13601) was tested, and the log2 fold change [1] was 0.013, the log2 fold change (vorinostat) was 0.02 and the log2 fold change (silmitasertib) was 0.013. For the same target, the log2 fold change [2] was 0.101 and the log2 fold change (entospletinib) was 0.011.

With LARS2 (UniProt Q15031) the log2 fold change [1] was -0.062, the log2 fold change (vorinostat) was -0.229 and the log2 fold change (silmitasertib) was 0.054. It also gave a log2 fold change [2] of -0.083 and a log2 fold change (entospletinib) of 0.036.

In the case of MAPKAPK5 (UniProt Q8IW41), the log2 fold change [1] was -0.012, the log2 fold change (vorinostat) was 0.07 and the log2 fold change (silmitasertib) was 0.002. It also gave a log2 fold change [2] of 0.052 and a log2 fold change (entospletinib) of 0.028.

MICU1 isoform 3 (UniProt Q9BPX6) was tested, and the log2 fold change [1] was -0.085, the log2 fold change (vorinostat) was -0.133 and the log2 fold change (silmitasertib) was 0.065. For the same target, the log2 fold change [2] was -0.003 and the log2 fold change (entospletinib) was -0.019.

For MIPEP (UniProt Q99797), the log2 fold change [1] was 0.005, the log2 fold change (vorinostat) was -0.043 and the log2 fold change (silmitasertib) was 0.007. The log2 fold change [2] was -0.021 and the log2 fold change (entospletinib) was -0.028.
